NR2F2 inh = NR2F2 transcriptional activity inhibitors, primary screen, cell-based, luciferase reporter, HEK293T, luminescence. COUP transcription factor 2 (Homo sapiens), P24468. HEK293T NGFI-A luciferase reporter. inhibition, % at 8.6 µM. actives 0.7% (n = 370,000);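 active means inhibition above a per-plate cutoff, mean inhibition of test wells between control levels plus 3 SD, cut at about 38% in these data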;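 further: cells cotransfected with COUP-TFII expression vector driving the NGFI-A reporter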
Target sequence (P24468 whole entry, looked up): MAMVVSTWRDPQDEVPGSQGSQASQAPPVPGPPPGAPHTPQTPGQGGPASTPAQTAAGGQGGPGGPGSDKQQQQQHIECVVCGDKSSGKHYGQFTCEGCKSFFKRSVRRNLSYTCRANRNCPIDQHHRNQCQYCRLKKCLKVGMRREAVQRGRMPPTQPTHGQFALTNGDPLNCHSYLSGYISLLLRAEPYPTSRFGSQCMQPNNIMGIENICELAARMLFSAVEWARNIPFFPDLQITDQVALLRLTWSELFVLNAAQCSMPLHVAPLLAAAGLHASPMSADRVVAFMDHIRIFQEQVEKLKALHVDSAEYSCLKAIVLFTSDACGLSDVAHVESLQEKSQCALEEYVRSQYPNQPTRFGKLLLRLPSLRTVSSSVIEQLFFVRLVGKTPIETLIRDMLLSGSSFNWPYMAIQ
Gli-Sufu antag = Gli-Sufu pathway antagonists, primary screen, luciferase luminescence, Sufu-KO-LIGHT cells, uHTS; inhibition, % at 5 µM; actives 0.74% (n = 340,000); Sufu-KO-LIGHT fibroblasts, Gli luciferase reporter luminescence;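 active means inhibition above about 55%, limit read from the data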
GalR3 antag = GalR3 antagonists in HEK293 cells, primary screen, cell-based, fluorescence readout; Galanin receptor type 3 (Homo sapiens), O60755; HEK293 GalR3-CNG cAMP membrane potential fluorescence; galR3 body fused to GalR1 C-terminus; inhibition, % at 3 µM; actives 0.44% (n = 360,000); AID 651719, 2012;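 active means inhibition above the screen-wide average plus 3 SD, cut at about 13% in these data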;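 further: forskolin and galanin both at EC90 stimulate the cells; cAMP rise reported by CNG channel membrane potential dye signal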
697 NFkB inh = inhibitors of PMA/ionomycin-induced NF-kB reporter, 697 cells, primary screen, B-cell NF-kB inhibitor project, cell-based, luminescence, uHTS. actives 0.33% (n = 330,000). inhibition, % at 4 µM. 697 B-cell NF-kB luciferase reporter, 16 h; in the data active means inhibition above about 35%
Jurkat NFkB inh = inhibitors of induced NF-kB luciferase reporter, primary screen, TCR NF-kB activation inhibitor project, cell-based, luminescence, uHTS. actives 0.53% (n = 330,000). Jurkat, PMA/ionomycin-induced NF-kB luciferase reporter. inhibition, % at 4 µM; in the data active means inhibition above about 50%
GalR3 conf = GalR3 antagonist hit confirmation, cell-based, fluorescence, triplicate; AID 652245, 2013; actives 59% (n = 1,600); shares compounds with GalR3 antag; inhibition, % at 3 µM; HEK293 GalR3 CNG cAMP biosensor, membrane potential fluorescence; galR3 fused to GalR1 carboxy tail; challenged with forskolin and galanin at EC90;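 active means inhibition above the primary screen's cutoff, the mean inhibition of all screened compounds plus 3 SD, cut at about 13% in these data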
HEK-CNG parental = nonspecific cAMP agonists in parental HEK-CNG cells, counter-screen for GalR3 antagonist project, cell-based, fluorescence, high throughput. shares compounds with GalR3 antag. HEK293-CNG parental cells, cAMP membrane potential fluorescence; normalised: DMSO wells 0%, forskolin wells 100%. activation, % at 3 µM. actives 10% (n = 1,600). AID 652268, 2013; in the data active means activation above about 1.3%
VP16 Luc counter = Gal4-VP16 luciferase reporter inhibitors, counter-screen for COUP-TFII antagonist project, cell-based, luminescence, HEK293. shares compounds with NR2F2 inh. inhibition, % at 8.5 µM. actives 25% (n = 2,500). AID 687007, 2013; in the data active means inhibition above about 13%
NR2F2 inh conf = NR2F2 transcriptional activity inhibitors, confirmation, cell-based, luciferase reporter, HEK293, triplicate. shares compounds with NR2F2 inh. HEK293 NGFI-A luciferase reporter, luminescence. inhibition, % at 8.5 µM. actives 45% (n = 2,500);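 active means mean inhibition over three repeats above a set limit taken from the earlier primary screen, cut at about 38% in these data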
Numbers stand for hits; – = inactive; · = no result shown. Sampled rows, rich in hits. Any-hit rate of the full collection: about 2%.

SMILES | NR2F2 inh | Gli-Sufu antag | GalR3 antag | 697 NFkB inh | Jurkat NFkB inh | GalR3 conf | HEK-CNG parental | VP16 Luc counter | NR2F2 inh conf
CC(C)CN1C(=O)C[C@]2(C(=O)N(C)c3ccc(NC(=O)c4cc(F)ccc4F)cc32)C1c1ccccc1 (stereo not given in full) | – | · | · | · | · | · | · | · | ·
Cn1c(CN2CCCCC2)nc2cc(NC(=O)c3ccc(Cl)cc3)ccc21 | 62 | – | 81 | – | – | 48 | – | – | 48
CCn1cc(C(=O)O)c(=O)c2cnc(N3CCN(C(=S)Nc4ccc(F)cc4)CC3)nc21 | – | – | – | – | – | · | · | · | ·
COC(=O)C[C@H]1CC[C@H]2[C@H](COc3ccc(NC(=O)Cc4cccs4)cc3C(=O)N2C)O1 | – | · | · | · | · | · | · | · | ·
Cc1oc(-c2ccc(Cl)cc2)nc1CN1CCCC(C(=O)NCc2cccnc2)C1 (stereo not given) | 52.2 | – | 83.3 | – | – | 111.1 | – | – | 46.3
CN(C)S(=O)(=O)N1CCC(Oc2cccc(C(=O)NC3CCCCCC3)c2)CC1 | 63.3 | – | 28.9 | – | – | 99.9 | – | – | 66.3
CC(=O)N(/N=C1\Sc2ccccc2C1=O)c1ccccc1C | – | – | – | – | – | · | · | · | ·
Cc1ccnc(Nc2nc(-c3sc(C)nc3C)cs2)c1 | 70 | – | 32 | – | – | 36 | – | – | 44
Cc1ccc(-c2nc(CSCC(=O)N3CCN(C(=O)c4ccco4)CC3)c(C)o2)cc1 | – | – | – | – | – | · | · | · | ·
Cc1ccc(S(=O)(=O)N2CCN(C(=O)c3c(C)nn(-c4ccccc4)c3Cl)CC2)cc1 | – | – | – | – | – | · | · | · | ·
Cc1ccc(C(=O)NC2CCCc3c2cnn3-c2ccc(F)cc2F)cn1 (stereo not given) | 56.1 | · | 97.2 | – | – | 109.7 | – | – | 59.4
COc1ccc(NC(=O)C2Cc3c(-c4cccc(C(C)=O)c4)ccnc3O2)cc1OC (stereo not given) | 75.0 | · | 60.7 | · | · | 104.0 | – | – | 49.0
O=C(Nc1cccc(C(=O)NC2CC2)c1)c1ccc(Cl)c(S(=O)(=O)N2CCOCC2)c1 | – | – | – | – | – | · | · | · | ·
O=C(NCCc1c[nH]c2ccccc12)OCc1cn(Cc2ccc(C(F)(F)F)cc2)nn1 | – | · | · | · | · | · | · | · | ·
CC(C)Cc1ccc(CN2CCCC(NC(=O)c3ccnn3C)C2)cc1 (stereo not given) | 45.7 | – | 32.0 | – | – | – | – | – | –
Nc1cc(-c2ccc(Br)cc2)nn1Cc1ccccc1 | 37 | – | 61 | · | · | 103 | – | – | –
COc1ccc(-c2c(Cc3ccccc3)nc(NC(=O)c3ccccc3)n2Cc2ccccc2)cc1 | – | · | · | · | · | · | · | · | ·
CCOC(=O)N1CCN(C(=S)NC)CC1 | – | – | – | – | – | · | · | · | ·
O=C1c2cccc(OCc3ccc(F)cc3)c2CCN1Cc1ccc(F)cc1 | 58 | – | 20 | – | – | 38 | – | – | 44
O=C(Cc1c(Cl)cccc1Cl)Nc1ccncc1Cl | – | – | – | – | – | · | · | · | ·
O=C1C=C(c2c(O)ccc3ccccc23)c2ccccc2C1=O | 58 | – | 23 | · | · | 82 | – | 21 | 43
COC(=O)[C@H]1C[C@@]2(C3C=CC=C3)c3ccccc3N[C@H]2N1 | – | · | · | · | · | · | · | · | ·
Cc1cc(C(=O)CSc2nc3ccccc3[nH]2)c(C)n1CC1CCCO1 (stereo not given) | 80 | – | 110 | – | – | – | – | 34 | 88
CC1CCN(c2ncnc3ccccc23)CC1 | 45 | – | 73 | – | – | – | – | – | –
CC1CCC2C(=O)N(c3ccc(Cc4ccncc4)cc3)C(=O)C2C1 (stereo not given) | 45 | – | 91 | – | – | 109 | – | – | –
SMILES | NR2F2 inh | Gli-Sufu antag | GalR3 antag | 697 NFkB inh | Jurkat NFkB inh | GalR3 conf | HEK-CNG parental | VP16 Luc counter | NR2F2 inh conf
COc1cccc(CN(C)C(=O)CNC(=O)c2ccc(-c3ccccc3)cc2)c1OC | 58 | – | 53 | – | – | 116 | – | – | 47
COC(=O)c1ccccc1C(=O)N1CCCC(C(=O)c2cc(F)ccc2F)C1 (stereo not given) | – | – | – | – | – | · | · | · | ·
S=C(Nc1cccc(Br)c1)OC1CCC12CCC(c1ccccc1)CC2 (stereo not given) | – | · | · | · | · | · | · | · | ·
COc1cc(CCC(=O)OCC(=O)Nc2sccc2C(N)=O)cc(OC)c1OC | 38.6 | – | 92.6 | – | – | 102.0 | – | – | –
CCOC(=O)C1CCN(C(=O)c2ccc(OCC(=O)Nc3cccc(C(F)(F)F)c3)c(OC)c2)CC1 | 65.7 | – | 91.8 | – | – | 106.5 | – | – | 59.0
Cc1c(C(=O)O)[nH]c2c1C(=O)CC(c1ccccc1)C2 (stereo not given) | – | – | – | – | – | · | · | · | ·
COc1ccc(CNC(=O)c2sc(=O)n(Cc3ccc(-c4ccccc4)cc3)c2C)cc1OC | 44.5 | · | 26.3 | · | · | 16.0 | – | – | 40.7
CCCc1c(C(=O)Nc2ccc(F)cc2C)cnn1-c1ccccc1 | – | – | – | – | – | · | · | · | ·
CN1CCN(c2ccc(CNS(=O)(=O)c3ccccc3)cc2)CC1 | – | – | – | – | – | · | · | · | ·
COc1ccccc1N1CCN(C(=O)CSc2ccccc2)CC1 | – | – | – | – | – | · | · | · | ·
CCCCNS(=O)(=O)CC1NCc2cc(F)ccc21 (stereo not given) | – | · | · | · | · | · | · | · | ·
CCOc1ccc(NC(=O)c2ccc(CN3CCc4ccccc4C3)cc2)cc1 | 48 | – | 103 | – | – | 108 | – | – | 41
Cc1ccc(NC(=O)CSc2nn(-c3ccccc3)c(=S)s2)cc1S(=O)(=O)N(C)C | 68 | – | 72 | – | – | 93 | – | – | 63
CC(=O)c1ccc(OCCCC(=O)Nc2ccc(Cl)c(S(=O)(=O)N3CCOCC3)c2)cc1 | 70 | – | 87 | · | · | 93 | – | – | 56
CCCCOCCCNC(=O)C[C@H]1C[C@@]2(C(=O)OC)C(=C[C@H](COCc3ccccc3)O[C@@H]2C)N(CCc2ccc(OC)c(OC)c2)C1=O | – | · | · | · | · | · | · | · | ·
Cc1cc(Br)c(OCc2ccc(C(=O)N/N=C/c3ccc[nH]3)cc2)c(Br)c1 | 68.3 | 83.4 | 61.0 | – | – | – | – | 28.9 | 78.3
COc1ccc(S(=O)(=O)Nc2ccc(NC(C)=O)cc2)cc1 | – | – | – | – | – | · | · | · | ·
